In PubChem BioAssay AID1986 (Sanford-Burnham Center for Chemical Genomics, 2009):
The whole screen tested about 290,000 compounds, of which about 890 (0.31%) were called active. Rule as the data show it: active = inhibition mostly above about 52% (no sharp cut-off); inactive = mostly below about 76%. This excerpt belongs to a sample that is enriched for actives.

Assay: cell-free HIV fusion peptide-binding blockers – biochemical, uHTS, fluorescence dequenching, primary screen (AID 1986)
Conditions: 30 min, stronger effect = higher value
[1] = measured here: repeat confirmation average inhibition, at 18.6 µM

In the case of COc1ccc(S(=O)(=O)N(CCCN2CCOCC2)Cc2cccc(OC)c2OC)cc1, the inhibition (at 20 µM) is reported as -0.2% (inactive).
In the case of CCOC(=O)C1=C(C)N(CC)C(=S)NC1c1ccccc1OC(F)F (configuration not stated), the inhibition (at 20 µM) is reported as -2% (inactive).
For O=C(N/N=C/c1cccc([N+](=O)[O-])c1)c1ccc2nc[nH]c2c1, the inhibition (at 20 µM) was -2.3% (inactive).
In the case of COc1cc(/C=C2\SC(=Nc3ccccc3)N(Cc3ccco3)C2=O)ccc1OC(C)C(=O)O (configuration not stated), the inhibition (at 20 µM) is reported as 34.6% (inactive).
With CCCCCCCNC(=O)C1(CC2CC(c3ccc(Cl)cc3)=NO2)CCN(C(=O)OC(C)(C)C)CC1 (configuration not stated) the inhibition (at 20 µM) was 0.6% (inactive).
In the case of Cc1ccc(S(=O)(=O)CCSc2cccc(C(=O)Nc3ccccc3C(=O)O)c2)cc1, the inhibition (at 20 µM) is reported as 51.2% (active).
For COC(=O)c1ccc(N2NC(=O)/C(=C/c3cc(OC)c(O)c(OC)c3)C2=O)cc1, the inhibition (at 20 µM) was 138% (inactive).
With O=C(COc1ncnc2ccccc12)Nc1cc([N+](=O)[O-])ccc1Cl the inhibition (at 20 µM) was -0.3% (inactive).
For CCCCCCCCn1ccc(=N)cc1, the inhibition (at 20 µM) was -1.2% (inactive).
In the case of COc1cc(/C=N/NC(N)=O)cc([N+](=O)[O-])c1O, the inhibition (at 20 µM) is reported as -1.1% (inactive).
With O=C(NN=C1CCCC1)c1ccc(Cl)cc1 the inhibition (at 20 µM) was -0.5% (inactive).
In the case of COC(=O)c1c(NC(=O)C2COc3ccccc3O2)sc2c1CCN(Cc1ccccc1)C2 (configuration not stated), the inhibition (at 20 µM) is reported as 3.6% (inactive).
In the case of N#C/C(=C\c1ccco1)c1nc2ccccc2s1, the inhibition (at 20 µM) is reported as 146% (inactive).
For CC(=O)NS(=O)(=O)c1ccc(N=c2ssc3c2-c2cc(C)ccc2NC3(C)C)cc1, the inhibition (at 20 µM) was 46.9% (inactive).
For Cc1ccc(-n2cccc2/C=C2\C(=N)N3N=C(C(C)C)SC3=NC2=O)cc1, the inhibition (at 20 µM) was 49.5% (inactive).
With O=C(O)CSc1cc(C(=O)c2ccccc2O)cn2c(=O)c3c(-c4ccccc4)csc3nc12 the inhibition (at 20 µM) was 59.6% (active).
For CCOC(=O)CCSc1nc(C)cc(C(F)(F)F)c1C#N, the inhibition (at 20 µM) was 82% (active) and the inhibition [1] was 50.9%.
For O=C1OC(c2cccs2)=N/C1=C/c1ccc(-c2cccc(C(=O)O)c2)o1, the inhibition (at 20 µM) was 53% (inactive) and the inhibition [1] was 13.5%.
For O=C(NCCSCc1c(F)cccc1Cl)c1ccco1, the inhibition (at 20 µM) was -1.3% (inactive).
With COc1ccccc1/C=C/C=C1N=C(/C=C/c2ccc(Cl)cc2)OC/1=O the inhibition (at 20 µM) was 56.4% (inactive) and the inhibition [1] was -0.4%.
In the case of COc1ccccc1N1C(=O)C2C(C(=O)c3ccccc3)=NN(c3ccc(C)cc3)C2C1=O (configuration not stated), the inhibition (at 20 µM) is reported as 85.1% (active) and the inhibition [1] is reported as 102%.
For COc1ccc(/C=C2/SC(c3ccc(C)cc3)=NC2=O)cc1OC, the inhibition (at 20 µM) was 0.3% (inactive).
With CCN(CC)c1ccc2c(c1)oc(=O)c1c(Cl)cc(=O)oc12 the inhibition (at 20 µM) was 106% (active) and the inhibition [1] was 164%.
In the case of C/C(O)=C/c1nc2ccccc2[nH]c1=O, the inhibition (at 20 µM) is reported as 0.1% (inactive).
For COc1cc(OC)c(OC)cc1CNCCNC(=O)c1ccco1, the inhibition (at 20 µM) was 1.1% (inactive).
In the case of COC(=O)c1ccc(COc2ccc(/C=N/Nc3cccc(C(=O)O)c3)cc2)cc1, the inhibition (at 20 µM) is reported as 58.9% (active).
With O=C(NC1CCc2ccccc21)c1cc(COc2c(F)cccc2F)on1 (configuration not stated) the inhibition (at 20 µM) was 0.3% (inactive).
With Cc1cc(S(=O)(=O)N2CCOCC2)ccc1OCC(=O)Nc1cccc(F)c1 the inhibition (at 20 µM) was -1.3% (inactive).
For COC(=O)c1ccc2c(c1)C(C)(C)C(/C=C/c1ccccc1O)=[N+]2C, the inhibition (at 20 µM) was 143% (inactive).
For CCn1cnc2scc(-c3ccc(OC)cc3)c2c1=O, the inhibition (at 20 µM) was 2% (inactive).
In the case of O=C1c2ccccc2C(=O)N1Cc1cc(Cl)c(O)c([N+](=O)[O-])c1, the inhibition (at 20 µM) is reported as -1.1% (inactive).
In the case of Cc1ccc(C)c(S(=O)(=O)NCCCn2ccnc2)c1, the inhibition (at 20 µM) is reported as -0.3% (inactive).
For CCOc1cc(/C=C2/C(=N)N3C(=NC2=O)SN=C3S(C)(=O)=O)ccc1OC(=O)c1ccco1, the inhibition (at 20 µM) was 44.6% (inactive).
With CCN(CC)c1ccc2c(C)c(Cl)c(=O)oc2c1 the inhibition (at 20 µM) was 4.7% (inactive).
In the case of Cc1cc(C)c[n+](-c2nc3ccccc3nc2[N-]S(=O)(=O)c2ccc(Br)s2)c1, the inhibition (at 20 µM) is reported as 26.7% (inactive).
With Cc1ccc(C2C(C#N)=C(N)SC(N)=C2C#N)cc1 the inhibition (at 20 µM) was -0.7% (inactive).
With O=C(O)C(Cc1ccccc1)N1C(=O)/C(=C/c2cccnc2)SC1=S (configuration not stated) the inhibition (at 20 µM) was 1.1% (inactive).
In the case of Fc1ccc(CSc2ccc(-c3ccc4c(c3)OCO4)nn2)cc1, the inhibition (at 20 µM) is reported as -3.7% (inactive).
With CCN1C(=O)/C(=C/c2ccc(N3CCCC3)cc2)NC1=S the inhibition (at 20 µM) was 149% (inactive).
In the case of CCCCOc1ccc(Cc2n[nH]c(=S)n2N)cc1, the inhibition (at 20 µM) is reported as -3.5% (inactive).
In the case of Cc1sc2nc3c(SC(C)C(=O)O)cc(C(=O)c4ccccc4O)cn3c(=O)c2c1C (configuration not stated), the inhibition (at 20 µM) is reported as 20.4% (inactive).
For CC(C)(C)c1ccc(C(=O)Nc2sc3c(c2C(=O)O)CCC3)cc1, the inhibition (at 20 µM) was 50.9% (active).
With C=CCNC(=S)NNc1nc(N2CCCC2)nc(N2CCCC2)n1 the inhibition (at 20 µM) was -0.8% (inactive).
In the case of COc1cc(C2CC(=O)Nc3c2c(=O)nc2c(C)cccn32)cc(OC)c1OC (configuration not stated), the inhibition (at 20 µM) is reported as 0% (inactive).
With N#C/C(=C\c1ccc(N2CCOCC2)o1)C(=O)NCC1CCCO1 (configuration not stated) the inhibition (at 20 µM) was 118% (active) and the inhibition [1] was 68%.
With COc1cc(/C=C2/SC(=S)N(Cc3ccccc3)C2=O)cc(Cl)c1O the inhibition (at 20 µM) was 119% (active) and the inhibition [1] was 88%.
For C[n+]1ccc(/C=C/c2c[nH]c3ccc(F)cc23)cc1, the inhibition (at 20 µM) was 77.8% (active) and the inhibition [1] was 85.8%.
With Cc1cccc(C)c1-n1cccc1/C=C1/C(=N)N2C(=NC1=O)SN=C2S(C)(=O)=O the inhibition (at 20 µM) was 68.4% (active).
For CCOC(=O)C1=NOC(CNC(=O)c2c(-c3ccccc3Cl)noc2C)C1 (configuration not stated), the inhibition (at 20 µM) was 0.6% (inactive).
In the case of C=CCCC(=O)N1CCC(n2nccc2NC(=O)CCCc2ccccc2)CC1, the inhibition (at 20 µM) is reported as -2.2% (inactive).
For COc1ccc(-n2c(C)cc(/C=C3\SC(=S)N(Cc4ccco4)C3=O)c2C)cc1, the inhibition (at 20 µM) was 38.3% (inactive).
In the case of CN(C)S(=O)(=O)c1cccc(-n2sc3ccccc3c2=O)c1, the inhibition (at 20 µM) is reported as -1.2% (inactive).
In the case of CCCN1C(=O)/C(=C/c2c(NCCCOCC)nc3c(C)cccn3c2=O)SC1=S, the inhibition (at 20 µM) is reported as 8.4% (inactive).
With O=C(Nc1ccc(F)cc1F)C1CCN(C(=O)c2ccc(Br)cc2)CC1 the inhibition (at 20 µM) was 1.2% (inactive).
For COc1ccc(Cc2noc(-c3ccc(OC)c(OC)c3)n2)cc1OC, the inhibition (at 20 µM) was 0.9% (inactive).
For Cc1ccc(/C=C2\SC(=S)N(C(Cc3ccccc3)C(=O)O)C2=O)cc1 (configuration not stated), the inhibition (at 20 µM) was 53.9% (active).
With Nc1ccc(Cc2ccc(N)c(O)c2)cc1O the inhibition (at 20 µM) was 52.4% (active).
For Cc1c(C(=O)N(C)Cc2ccccc2)oc2c(Cl)cccc12, the inhibition (at 20 µM) was -0.6% (inactive).
For O=C(Nc1cccc(Cl)c1)c1cc(N=Nc2ccc([N+](=O)[O-])cc2Cl)ccc1O, the inhibition (at 20 µM) was 52.8% (active).
With C#CCOc1c(Br)cc(/C=C2/C(=O)ON=C2C)cc1OCC the inhibition (at 20 µM) was 4.2% (inactive).
In the case of COc1ccc2c(ccc[n+]2CC(=O)c2ccccc2)c1, the inhibition (at 20 µM) is reported as 1.3% (inactive).
For COc1ccc(NC(=O)CSc2nnc(C)c3ccccc23)cc1, the inhibition (at 20 µM) was 0.4% (inactive).
In the case of COc1cccc2c(=O)c(C(=O)O)c[nH]c12, the inhibition (at 20 µM) is reported as 2% (inactive).
With Cc1c(C)n(Cc2ccc(F)cc2)c2ccc(C(=O)NCCN3CCOCC3)cc12 the inhibition (at 20 µM) was -1.7% (inactive).
With c1ccc2c(c1)nc(CN1CCOCC1)n1c3ccccc3nc21 the inhibition (at 20 µM) was 2.2% (inactive).
For Cc1ccc(C(=O)/C=C/c2ccc(-c3ccc(C)cc3)o2)cc1, the inhibition (at 20 µM) was 21.5% (inactive).
In the case of Cc1ccc(-c2nn(-c3ccccc3)cc2/C=C/C(=O)O)o1, the inhibition (at 20 µM) is reported as 5.9% (inactive).
For Nn1c(SCc2cccc(Br)c2)nnc1-c1cccnc1, the inhibition (at 20 µM) was -2% (inactive).
For COC(=O)CN1C(=S)N(c2ccc(OC)cc2)C(=O)/C1=C/c1ccc(N2CCOCC2)cc1, the inhibition (at 20 µM) was 73.4% (active).
